Data as given in PubChem BioAssay.
Calls of active or inactive are those of the source. Unless noted, the rule behind the calls is not given here.

Test system: not listed separately
Assay: Brca1-Bard1 BiLC signal decrease – luminescence, single concentration, counter-screen for Mdm2/MdmX interaction inhibitor project, confirmation (AID 504668)
Conditions: Brca1/Bard1 bimolecular luciferase complementation counterscreen, at 8 µM, stronger effect = higher value

SMILES | inhibition
COc1cccc(N2CCN(c3ncnc4c3cnn4-c3ccc(C)cc3C)CC2)c1 | 28% (active)
Cn1c(=NC(=O)CCl)sc2ccccc21 | 28.7% (active)
CCCCCCCC[n+]1cccc2c3ccccc3ccc21 | 23.3% (active)
CCCCCN=C(N)N/N=C/c1c[nH]c2ccc(OC)cc12 | 30.4% (active)
O=C(Nc1ccc2c(c1)OCCO2)c1cccc2nc3ccccc3nc12 | 27.6% (active)
CCN(CC)CCCNc1ccc(-c2nnc(-c3ccc(OCC(C)C)cc3)o2)cn1 | 23.9% (active)
CC(NC(=O)Nc1nnc(C(F)(F)F)s1)(C(F)(F)F)C(F)(F)F | 32.9% (active)
CCCCn1c(CCl)nc2cc(S(=O)(=O)N3CCOCC3)ccc21 | 30.4% (active)
COc1ccccc1C(=O)Nc1nc(-c2ccc(S(=O)(=O)N3CCOCC3)cc2)cs1 | 29.5% (active)
CCCCCc1ccc(OCCCC[n+]2ccccc2)c(CCCCC)c1 | 24.6% (active)
Cc1ccc(N(Cc2cc(=O)[nH]c3ccccc23)C(=O)CCl)cc1 | 25.3% (active)
Cc1ccc2sc(N(CCCN(C)C)C(=O)CCS(=O)(=O)c3ccccc3)nc2c1C | 29.9% (active)
O=C(Nc1ccc(OCC(F)(F)C(F)F)c(C(F)(F)F)c1)c1ccccc1O | 28.2% (active)
O=C(CSc1ccccn1)Nc1nonc1[N+](=O)[O-] | 29.3% (active)
CCCCC(O)(CCCC)C(=O)NN(C(=O)CCl)c1ccccc1 | 34% (active)
NC(=O)c1oc2ccccc2c1NC(=O)c1ccc([N+](=O)[O-])o1 | 31.8% (active)
CC(C)(C)c1ccc(C2CC2C(=O)N/N=C\c2ccc[nH]2)cc1 (configuration not stated) | 30.5% (active)
Cc1ccc(-c2nn(C(C)(C)C)c3ncnc(N)c23)cc1 | 30.7% (active)
Cn1c(N)c(C(=O)COC(=O)c2ccccc2C(=O)c2ccc(Cl)c([N+](=O)[O-])c2)c(=O)n(C)c1=O | 26.2% (active)
N#CC1(NC(=O)Cn2ncc(Cl)c(Cl)c2=O)CCCCC1 | 29.6% (active)

SMILES | inhibition
CCCCCCCNC(=O)C1(CC2CC(c3ccc(Cl)cc3)=NO2)CCNCC1 (configuration not stated) | 25.4% (active)
O=C(/C=C/c1ccccc1)NC(NC(=S)Nc1ccc(Cl)cc1)C(Cl)(Cl)Cl (configuration not stated) | 23.7% (active)
CCCCCc1cc(=O)oc2c(C(CCN3CCCCC3)c3cc(OC)c(OC)c(OC)c3)c(OC)cc(OC)c12 (configuration not stated) | 26.6% (active)
O=C(Nc1ccc(OCC(F)(F)C(F)F)c(C(F)(F)F)c1)c1ccc(Cl)cc1 | 34% (active)
O=C(Nc1ccc(OC(F)F)cc1)Nc1cccc(C(F)(F)F)c1 | 24.4% (active)
CC(=O)Nc1ccc(NC2=Nc3ccccc3N3C2=Nc2c(c(C)nn2-c2ccccc2)C3c2ccccc2)cc1 (configuration not stated) | 32.1% (active)
CN(C)c1ccnc2c[cH-]cc12.[Fe].c1ccc(-[c-]2[c-](-c3ccccc3)[c-](-c3ccccc3)[c-](-c3ccccc3)[c-]2-c2ccccc2)cc1 (configuration not stated) | 32% (active)
N#Cc1nc(NCC(F)F)nc(Nc2cc(F)cc(F)c2)n1 | 28% (active)
CN(C)CCCNC(=O)c1ccc(-c2nc(-c3ccc(Cl)cc3)cs2)cc1 | 28.3% (active)
Cc1ccc2nc(/C(C#N)=C\c3ccc([N+](=O)[O-])o3)[nH]c2c1 | 29.9% (active)
COC(=O)C1=C(C)N(Cc2ccccc2)C(=NCC(C)C)N[C@H]1c1cccc(C(F)(F)F)c1 | 26.2% (active)
COC(=O)Cc1ccc(NC(=O)c2ccc(C(C)(C)C)cc2)cc1 | 28.9% (active)
O=C(C[C@@H]1C/C=C/CC[C@H](Cc2ccc(F)cc2)C(=O)OC[C@@H](Cc2ccccc2)NC1=O)N[C@H](CO)Cc1ccccc1 | 29.8% (active)
COc1ccc(NC(=O)c2nc(S(=O)(=O)Cc3cccc(C)c3)ncc2Cl)c(OC)c1 | 23.1% (active)
Cc1ccc(C)c(C(=O)Cn2ncc(Cl)c(Cl)c2=O)c1 | 31.7% (active)
CC(C)(C)c1ccc(C(=O)O/N=C(\N)c2ccccc2)cc1 | 23.3% (active)
COC(=O)c1c(NC(=O)c2ccc(OC(C)C)cc2)sc2c1CC(C)(C)NC2(C)C | 23.6% (active)
C(=N\Nc1nncc2ccccc12)/c1ccccn1 | 29.9% (active)
COC(=O)c1sc(NC(=O)c2cc(-c3ccccc3)nc3ccccc23)c(C#N)c1C | 35.4% (active)

Target: Tumor necrosis factor receptor superfamily member 10B (Homo sapiens) (UniProt O14763)
Assay: viability loss of caspase-8 NB7 cells with TRAIL – with/without TRAIL, luminescence panel, confirmation (AID 651596; in the data active = activity above about 50%)
Conditions: NB7 neuroblastoma + caspase-8, TRAIL sensitization, NB7 Caspase-8, with TRAIL, mean of runs, at 10 µM, stronger effect = higher value

Chain of Tumor necrosis factor receptor superfamily member 10B (Homo sapiens) (O14763 whole entry, looked up): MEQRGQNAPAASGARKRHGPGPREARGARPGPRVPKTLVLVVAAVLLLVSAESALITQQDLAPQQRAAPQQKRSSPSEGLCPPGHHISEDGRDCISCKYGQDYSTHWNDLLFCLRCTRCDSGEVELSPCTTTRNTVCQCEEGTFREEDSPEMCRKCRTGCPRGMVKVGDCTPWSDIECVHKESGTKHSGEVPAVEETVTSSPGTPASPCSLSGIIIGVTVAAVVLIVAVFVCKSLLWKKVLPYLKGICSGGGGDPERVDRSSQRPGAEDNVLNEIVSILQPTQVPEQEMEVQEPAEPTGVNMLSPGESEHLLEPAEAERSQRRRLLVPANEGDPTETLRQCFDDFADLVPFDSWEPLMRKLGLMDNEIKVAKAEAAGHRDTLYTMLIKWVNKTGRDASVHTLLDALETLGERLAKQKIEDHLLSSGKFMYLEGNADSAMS

SMILES | activity [%]
COc1cccc(N2CCN(c3ncnc4c3cnn4-c3ccc(C)cc3C)CC2)c1 | 97.8
Cn1c(=NC(=O)CCl)sc2ccccc21 | 99.5
CCCCCCCC[n+]1cccc2c3ccccc3ccc21 | 74.7
CCCCCN=C(N)N/N=C/c1c[nH]c2ccc(OC)cc12 | 96.9
O=C(Nc1ccc2c(c1)OCCO2)c1cccc2nc3ccccc3nc12 | 59.7
CCN(CC)CCCNc1ccc(-c2nnc(-c3ccc(OCC(C)C)cc3)o2)cn1 | 82.5
CC(NC(=O)Nc1nnc(C(F)(F)F)s1)(C(F)(F)F)C(F)(F)F | 43.9
CCCCn1c(CCl)nc2cc(S(=O)(=O)N3CCOCC3)ccc21 | 92.6
COc1ccccc1C(=O)Nc1nc(-c2ccc(S(=O)(=O)N3CCOCC3)cc2)cs1 | 89.5
CCCCCc1ccc(OCCCC[n+]2ccccc2)c(CCCCC)c1 | 24.6
Cc1ccc(N(Cc2cc(=O)[nH]c3ccccc23)C(=O)CCl)cc1 | 99.1
Cc1ccc2sc(N(CCCN(C)C)C(=O)CCS(=O)(=O)c3ccccc3)nc2c1C | 62
O=C(Nc1ccc(OCC(F)(F)C(F)F)c(C(F)(F)F)c1)c1ccccc1O | 67.8
O=C(CSc1ccccn1)Nc1nonc1[N+](=O)[O-] | 30.1
CCCCC(O)(CCCC)C(=O)NN(C(=O)CCl)c1ccccc1 | 92.2
NC(=O)c1oc2ccccc2c1NC(=O)c1ccc([N+](=O)[O-])o1 | 69.1
CC(C)(C)c1ccc(C2CC2C(=O)N/N=C\c2ccc[nH]2)cc1 (configuration not stated) | 79.5
Cn1c(N)c(C(=O)COC(=O)c2ccccc2C(=O)c2ccc(Cl)c([N+](=O)[O-])c2)c(=O)n(C)c1=O | 98.5
N#CC1(NC(=O)Cn2ncc(Cl)c(Cl)c2=O)CCCCC1 | 98.5

SMILES | activity [%]
CCCCCCCNC(=O)C1(CC2CC(c3ccc(Cl)cc3)=NO2)CCNCC1 (configuration not stated) | 41.9
O=C(/C=C/c1ccccc1)NC(NC(=S)Nc1ccc(Cl)cc1)C(Cl)(Cl)Cl (configuration not stated) | 37.1
CCCCCc1cc(=O)oc2c(C(CCN3CCCCC3)c3cc(OC)c(OC)c(OC)c3)c(OC)cc(OC)c12 (configuration not stated) | 45.4
O=C(Nc1ccc(OCC(F)(F)C(F)F)c(C(F)(F)F)c1)c1ccc(Cl)cc1 | 87.3
O=C(Nc1ccc(OC(F)F)cc1)Nc1cccc(C(F)(F)F)c1 | 85.3
CC(=O)Nc1ccc(NC2=Nc3ccccc3N3C2=Nc2c(c(C)nn2-c2ccccc2)C3c2ccccc2)cc1 (configuration not stated) | 89.4
CN(C)c1ccnc2c[cH-]cc12.[Fe].c1ccc(-[c-]2[c-](-c3ccccc3)[c-](-c3ccccc3)[c-](-c3ccccc3)[c-]2-c2ccccc2)cc1 (configuration not stated) | 6.08
N#Cc1nc(NCC(F)F)nc(Nc2cc(F)cc(F)c2)n1 | 63.2
CN(C)CCCNC(=O)c1ccc(-c2nc(-c3ccc(Cl)cc3)cs2)cc1 | 95.2
Cc1ccc2nc(/C(C#N)=C\c3ccc([N+](=O)[O-])o3)[nH]c2c1 | 95.6
COC(=O)C1=C(C)N(Cc2ccccc2)C(=NCC(C)C)N[C@H]1c1cccc(C(F)(F)F)c1 | 25.1
COC(=O)Cc1ccc(NC(=O)c2ccc(C(C)(C)C)cc2)cc1 | 76.2
O=C(C[C@@H]1C/C=C/CC[C@H](Cc2ccc(F)cc2)C(=O)OC[C@@H](Cc2ccccc2)NC1=O)N[C@H](CO)Cc1ccccc1 | 87.7
COc1ccc(NC(=O)c2nc(S(=O)(=O)Cc3cccc(C)c3)ncc2Cl)c(OC)c1 | 30
Cc1ccc(C)c(C(=O)Cn2ncc(Cl)c(Cl)c2=O)c1 | 99.7
CC(C)(C)c1ccc(C(=O)O/N=C(\N)c2ccccc2)cc1 | 99.4
COC(=O)c1c(NC(=O)c2ccc(OC(C)C)cc2)sc2c1CC(C)(C)NC2(C)C | 43.5
C(=N\Nc1nncc2ccccc12)/c1ccccn1 | 78.7
COC(=O)c1sc(NC(=O)c2cc(-c3ccccc3)nc3ccccc23)c(C#N)c1C | 52.7
